p53 reactivator = qHTS assay for re-activators of p53 using a Luc reporter; H1299 p53-A138V BP100-luciferase reporter, luminescence, 24 h; Potency, µM (doses to about 92.2 µM), usual class: activators; 320,000 compounds, 0.063% hits; AID 504706, 2011; further: nearly all actives have a fitted effect of over 45% in size
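H1299 (p53-null), stable ts p53-A138V + BP100-Luc; 1000 cells/well, Opti-MEM/10% FBS; cpd 4 pt, 1:5; 24 h, 37 deg C, 5% CO2; detection reagent 10 min RT; luminescence.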
Nrf2 inh = Nrf2 qHTS screen for inhibitors; 360,000 compounds, 2.1% hits; Potency, µM (top dose mostly 46 µM), most hits filed as inhibitors; AID 504444, 2011; A549 ARE-Fluc reporter, luciferase luminescence, 18-24 h; further: nearly all actives have a fitted effect of over 60% in size
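Reporter: ARE-Fluc in A549. Exposure: 18-24 h, 37 °C, 5% CO2, 5% FBS OPTI-MEM. Readouts: fluorescent cytotoxicity (CellTiter-Fluor), then luminescent Nrf2 signal after BugLite.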
A549 tox = Nrf2 qHTS screen for inhibitors: counterscreen for cytotoxicity. A549 ARE-Fluc cells, CellTiter-Fluor viability, 18-24 h. Potency, µM (series often up to 46 µM), actives largely listed as inhibitors. 390,000 compounds, 0.16% hits. AID 504648, 2011
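Cytotoxicity counterscreen: CellTiter-Fluor fluorescence was measured in A549 ARE_Fluc cells after 18-24 h of compound exposure in a concentration series. The subsequent BugLite luminescent read reports ARE-luciferase activity.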
Nrf2 ARE act = qHTS of Nrf2 Activators; AREc32 ARE-luciferase reporter (MCF7-derived line), luminescence, 24 h; Potency, µM (series often up to 46.1 µM), hits mostly activators; 410,000 compounds, 0.31% hits; AID 624171, 2012; further: nearly all actives have a fitted effect of over 65% in size
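Luminescent ARE reporter assay in AREc32_Fluc cells: overnight plating at 37 deg C, 24 hr compound incubation, Steady-Glo added, 30 min RT before reading.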
BRCA1 expr act = qHTS Assay to Identify Small Molecule Activators of BRCA1 Expression; 380,000 compounds, 1.1% hits; Potency, µM (highest dose often 46.1 µM), actives largely listed as activators; AID 624202, 2012; MCF7-BRCA1-FFLuc reporter, luminescence, 48 h; response scale: scaled: vehicle 0%, 10 µM genistein 100%; further: nearly all actives have a fitted effect of over 80% in size
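Reporter cells (MCF7, BRCA1 promoter-firefly luciferase) received library compounds across a concentration series for 48 h. End-point luminescence was measured and concentration-effect curves derived after normalization.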
IL-2 act = qHTS of IL-2 Activators | 360,000 compounds, 0.065% hits | AID 652025, 2013 | IL-2 activation reporter assay, cell-based qHTS; stimulated with anti-CD3/CD4/CD28 beads; in transgenic mouse T cells | activation, % (series mostly up to about 46 µM); in the data active means activation above about 50%; inconclusive means mostly about 30% to 49%
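First, unstimulated transgenic mouse T cells were exposed to compound for 60 min. Next, anti-CD3/anti-CD4-coated beads with anti-CD28 were added. Finally, after 18 h at 37 degrees C, EGFP and DsRed were imaged.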
A number is an active result; – = inactive; ? = inconclusive; · = no result shown; [ ] = another dose, or the depositor's remark. Only some compounds are listed: those with a hit (about 3.2% of all), similar ones and a draw of the others. Unless noted, the call rests on the fitted dose curve; in most records, active means well fitted curve in the direction sought with a large enough effect; inconclusive means small, poorly fitted or top-dose-only effect, or another doubt; inactive means no such curve, though single readings can be large; an effect the other way counts as inactive or inconclusive.

SMILES | p53 reactivator | Nrf2 inh | A549 tox | Nrf2 ARE act | BRCA1 expr act | IL-2 act
CC1CC=CC2C1C(=O)N(Cc1ccccc1)C2c1ccc(Br)cc1F (centres undefined) | · | – | – | · | · | ·
CCOc1cc(-c2nc(-c3ccc(Br)cc3)no2)cc(OCC)c1OCC | · | – | – | – | · | ·
COc1ccc(-c2[nH]ncc2C(=O)NCc2cccc(F)c2)cc1 | · | – | – | – | · | ·
Cn1ccsc1=NC(=O)c1ccc(S(=O)(=O)C(F)F)cc1 | – | ? | – | – | 12.6µM | –
Cc1ccc(C(=O)N2c3ccccc3N(Cc3ccccc3)C(=O)C2(C)C)cc1 | – | 12µM | – | – | – | –
CC(C)c1ccc(NC(=O)C2=NNC(=O)CC2)cc1 | – | ? | – | – | 2.2µM | –
CCN1c2ccccc2NC2N=C(OC)C(c3ccccc3)C21 (centres undefined) | – | ? | 21µM | – | – | –
c1ccc2c(c1)nnn2-c1ncnc2sccc12 | – | ? | – | 4µM | – | –
COc1ccc(-n2nnnc2SCC(=O)Nc2nc3c(s2)CCCC3)cc1 | – | 16µM | – | – | – | –
O=C(Nc1ccc2c(c1)OCO2)c1ccc2sc([C@H]3C[C@H](O)[C@@H](CO)O3)nc2c1 | · | · | · | – | 8.91µM | –
CCS(=O)(=O)N1Cc2ccccc2CC1C(=O)Nc1cccc(C)c1 (centres undefined) | – | – | – | – | 5.01µM | –
O=C(COc1ccccc1F)Nc1ccc2nc(SCC(=O)N3CCOCC3)sc2c1 | · | 18.4µM | – | – | · | ·
CC(C)Nc1nnc(SCC(=O)Nc2ccc3c(c2)C(=O)c2ccccc2C3=O)s1 | ? | – | – | – | ? | –
CC(C)=CNNC(=O)c1ccc(O)cc1 | · | · | · | · | – | ·
CC(=O)N1CCCC1c1nc2ccccc2n1Cc1ccccc1Cl (centres undefined) | · | ? | – | – | – | ·
CCOc1ccc(S(=O)(=O)N2CCN(C(=S)NCc3ccccc3)CC2)cc1 | – | 26µM | – | – | – | –
Cc1cc(C)c2c(N)c(C(=O)NNC(=O)c3ccccc3)sc2n1 | – | ? | – | – | 8.91µM | –
O=C(NC(=S)Nc1ccc(Oc2ccccc2)cc1)c1ccc(Cl)cc1 | – | 26µM | – | – | – | –
CCN1CCc2nc(NC(=O)c3ccc4c(c3)OCCO4)sc2C1 | – | ? | · | – | 4.5µM | –
CCOC(=O)c1ccc(NC(=O)CN2C(=O)c3cccnc3Oc3ccc(Cl)cc32)cc1 | · | – | – | – | · | ·
N#Cc1ccccc1OCc1nnc(-c2ccccc2Br)o1 | ? | ? | – | – | ? | –
COCc1ccc(C(=O)N(C)CC2CCCN(CCc3ccc(Cl)cc3)C2)o1 (centres undefined) | – | – | – | – | – | –
COc1ccc(/C=N/Nc2ccccn2)cc1OC | – | – | – | – | 10µM | –
COc1ccc(NC(=O)c2cc3c([nH]c2=O)CC(c2ccccc2)CC3=O)cc1 (centres undefined) | · | · | – | – | · | ·
CN(CCN1CCOCC1)C(=O)c1cc(COc2ccc(F)cc2Cl)on1 | · | · | · | – | – | –
SMILES | p53 reactivator | Nrf2 inh | A549 tox | Nrf2 ARE act | BRCA1 expr act | IL-2 act
Cn1nnnc1Sc1ncnc2scc(-c3ccc(N)cc3)c12 | · | – | – | · | · | ·
CC(=O)c1cnc(Nc2cccc(Cl)c2Cl)s1 | – | ? | – | – | 10µM | –
CCc1ccc(CNC(=O)c2cc3c(C)nc4ccccc4c3o2)cc1 | – | 15µM | – | – | – | –
COc1cc2c(cc1N)-c1ccc(N)cc1C2 | · | – | – | – | 7.94µM | –
CCOc1ccc(Nc2cc(C)c(C#N)c3nc4ccccc4n23)cc1 | · | – | – | – | – | ·
CCOc1ccccc1NC(=O)C1COc2ccccc2O1 (centres undefined) | · | – | – | 6.3µM | – | –
O=C1/C(=C/c2cccc(Br)c2)SC(=S)N1CCC(=O)N(CCO)c1ccccc1 | ? | – | – | 12.6µM | – | –
Cc1cccc(/C=N/NC(=O)c2cc(Br)ccc2OCc2ccccc2)n1 | – | ? | – | – | – | –
Cc1cc(C(=O)COc2cccnc2[N+](=O)[O-])c(C)n1Cc1ccco1 | – | ? | – | – | – | –
CSc1nnc(N2C(=O)C(O)=C(C(=O)c3ccco3)C2c2ccccc2)s1 (centres undefined) | – | – | – | – | – | –
Cc1ccc2cc(C(c3nnnn3C3CCCC3)N(Cc3ccco3)Cc3cccs3)c(=O)[nH]c2c1 (centres undefined) | – | ? | – | – | – | –
O=C(c1ccc2c(=O)n(-c3ccccc3)c(=S)[nH]c2c1)N1CCN(c2ccccc2)CC1 | – | ? | – | – | – | –
CCOc1ccc(-c2cnc3cccnn23)cc1 | · | · | · | – | 7.08µM | –
COc1cc(-c2nn3c(-c4ccccc4)nnc3s2)cc(OC)c1OC | – | – | · | – | – | –
COc1ccc([N+](=O)[O-])cc1C1NN=C(c2ccccc2O)S1 (centres undefined) | – | ? | – | 4.5µM | – | –
CCC(c1nnnn1CS(=O)(=O)c1ccc(C)cc1)N1CCN(c2nc3ccccc3s2)CC1 (centres undefined) | – | 8.2µM | – | – | – | –
O=C(Nc1ccc(N2CCN(C(=O)c3ccco3)CC2)cc1)c1ccc2c(c1)OCO2 | – | – | – | – | – | –
CCN(CC)CCNc1ccc(CO)c2sc3ccccc3c(=O)c12 | – | 6.5µM | 16µM | – | – | –
COc1ccc(CCNC(=O)c2coc3ccccc3c2=O)cc1 | – | 13µM | – | – | – | –
COc1ccc(Cl)cc1NC(=O)C(=O)NCc1ccc(Cl)cc1 | · | – | – | – | · | ·
Cc1ccc(Nc2nc3ccc(C)cc3nc2-n2nc(C)cc2C)c(C)c1 | · | – | – | – | · | ·
COc1ccc(Cn2c(CCC(=O)Nc3cccc(Cl)c3)nc3cccnc32)cc1 | · | – | – | – | · | ·
Cc1ccccc1-c1nnc2c3ccccc3c(C)nn12 | – | – | – | ? | – | –
O=C(/C=C/c1ccc(-c2cccc([N+](=O)[O-])c2)o1)N1CCOCC1 | – | ? | – | – | ? | –
Cc1nn(Cc2ccccc2)c(C)c1NC(=O)CCCn1nc(C)c([N+](=O)[O-])c1C | – | – | – | – | – | –
O=[N+]([O-])c1ccc(O/N=[N+](\[O-])N2CCCCC2)c([N+](=O)[O-])c1 | · | · | · | · | – | ·
CCOc1ccccc1CNC(=O)CCc1cn(Cc2ccc(Cl)cc2)c2ccccc12 | · | ? | – | – | · | ·

High-throughput results as filed in PubChem.
